Activity calls are given as the source filed them. The calls were made as follows: active = hit-call score of the fitted dose curve at least 0.9, where 1 is the maximum; inactive = score below 0.9.
Experiments:
Conditions in all cases: mRNA level, 48 h; actives raise or lower the signal
[1] = read-out: Cytochrome P450 2C19 (Homo sapiens) (UniProt P33261); experiment: LTEA_HepaRG_CYP2C19: Life Technologies and Expression Analysis (LTEA) Assay for CYP2C19 using HepaRG (AID 2283482)
Summary of the method: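 Human HepaRG liver cells received test chemicals for 48 h (highest 100 uM, half-log dilutions in 0.5% DMSO). CYP2C19 mRNA induction or loss is read by multiplexed qRT-PCR and fitted in both directions versus vehicle.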

[2] = read-out: cysteine-aspartic acid protease (CASP8), CASP8 (gene 841); experiment: LTEA_HepaRG_CASP8: Life Technologies and Expression Analysis (LTEA) Assay for cysteine-aspartic acid protease (CASP8) using HepaRG (AID 2283480)
Summary of the method: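 Differentiated human HepaRG cells, plated 48 h then switched to serum-free induction medium, were exposed in duplicate for 48 h to 8 half-log concentrations up to 100 uM in 0.5% DMSO. CASP8 mRNA was quantified by qRT-PCR, normalized to ACTB/GAPDH/POLR2A.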

[3] = read-out: Cytochrome P450 (CYP2B6), CYP2B6 (gene 1555); experiment: LTEA_HepaRG_CYP2B6: Life Technologies and Expression Analysis (LTEA) Assay for Cytochrome P450 (CYP2B6) using HepaRG (AID 2283481)
Summary of the method: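 Using 48 h treatment of HepaRG cells in serum-free induction medium, concentrations spanned half-log steps from 100 uM in 0.5% DMSO vehicle. CYP2B6 mRNA induction or loss is scored by qRT-PCR against DMSO.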

CYP2C8 (gene 1558) = experiment: LTEA_HepaRG_CYP2C8: Life Technologies and Expression Analysis (LTEA) Assay for CYP2C8 using HepaRG (AID 2283483)
Summary of the method: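 Differentiated human HepaRG cells were exposed for 48 h in serum-free induction medium to eight half-log concentrations up to 100 uM in 0.5% DMSO, in duplicate. CYP2C8 mRNA was measured by TaqMan qRT-PCR, normalized to ACTB, GAPDH and POLR2A, and fitted bidirectionally against DMSO.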

CYP2C9 (gene 1559) = experiment: LTEA_HepaRG_CYP2C9: Life Technologies and Expression Analysis (LTEA) Assay for CYP2C9 using HepaRG (AID 2283484)
Summary of the method: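 Differentiated human HepaRG cells were exposed 48 h in serum-free induction medium to eight half-log concentrations up to 100 uM in 0.5% DMSO. CYP2C9 mRNA was measured by qRT-PCR, normalized to ACTB, GAPDH and POLR2A, and fitted bidirectionally against DMSO.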

CYP2E1 (gene 1571) = experiment: LTEA_HepaRG_CYP2E1: Life Technologies and Expression Analysis (LTEA) Assay for CYP2E1 using HepaRG (AID 2283485)
Summary of the method: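 Differentiated HepaRG cells were treated in duplicate for 48 h with chemicals in 0.5% DMSO, from 100 uM downward in half-log dilutions. RNA was then analysed by qRT-PCR for CYP2E1 induction or loss.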

[4] = read-out: DNA damage-inducible transcript 3 (DDIT3), DDIT3 (gene 1649); experiment: LTEA_HepaRG_DDIT3: Life Technologies and Expression Analysis (LTEA) Assay for DNA damage-inducible transcript 3 (DDIT3) using HepaRG (AID 2283488)
Summary of the method: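 Changes in DDIT3 transcript, in either direction relative to 0.5% DMSO vehicle, were quantified by TaqMan qRT-PCR after 48 h chemical exposure of HepaRG cells at 8 concentrations, maximum 100 uM.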

[5] = read-out: Pro-epidermal growth factor (Homo sapiens) (UniProt P01133); experiment: LTEA_HepaRG_EGF: Life Technologies and Expression Analysis (LTEA) Assay for Epidermal growth factor (EGF) using HepaRG (AID 2283489)
Summary of the method: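 EGF expression changes in human HepaRG cells are scored by bidirectional fitting relative to 0.5% DMSO controls. Chemicals are tested at eight half-log concentrations up to 100 uM for 48 h in serum-free induction medium.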

[6] = read-out: Early growth response protein 1 (EGR1) transcription factor, EGR1 (gene 1958); experiment: LTEA_HepaRG_EGR1: Life Technologies and Expression Analysis (LTEA) Assay for Early growth response protein 1 (EGR1) transcription factor using HepaRG (AID 2283490)
Summary of the method: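 Differentiated human HepaRG cells in serum-free induction medium were exposed in duplicate for 48 h to eight concentrations (top 100 uM, half-log steps) in 0.5% DMSO. EGR1 mRNA was quantified by qRT-PCR, normalized to ACTB, GAPDH and POLR2A, and fitted bidirectionally versus DMSO.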

CYP4A11 (gene 1579) = experiment: LTEA_HepaRG_CYP4A11: Life Technologies and Expression Analysis (LTEA) Assay for CYP4A11 using HepaRG (AID 2283486)
Summary of the method: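 Readout is CYP4A11 mRNA induction or suppression (qRT-PCR, ACTB/GAPDH/POLR2A normalization) in human HepaRG cells after 48 h chemical treatment, concentrations to 100 uM in 0.5% DMSO, fitted bidirectionally against vehicle.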

Chain of Cytochrome P450 2C19 (Homo sapiens) (P33261 whole entry, looked up): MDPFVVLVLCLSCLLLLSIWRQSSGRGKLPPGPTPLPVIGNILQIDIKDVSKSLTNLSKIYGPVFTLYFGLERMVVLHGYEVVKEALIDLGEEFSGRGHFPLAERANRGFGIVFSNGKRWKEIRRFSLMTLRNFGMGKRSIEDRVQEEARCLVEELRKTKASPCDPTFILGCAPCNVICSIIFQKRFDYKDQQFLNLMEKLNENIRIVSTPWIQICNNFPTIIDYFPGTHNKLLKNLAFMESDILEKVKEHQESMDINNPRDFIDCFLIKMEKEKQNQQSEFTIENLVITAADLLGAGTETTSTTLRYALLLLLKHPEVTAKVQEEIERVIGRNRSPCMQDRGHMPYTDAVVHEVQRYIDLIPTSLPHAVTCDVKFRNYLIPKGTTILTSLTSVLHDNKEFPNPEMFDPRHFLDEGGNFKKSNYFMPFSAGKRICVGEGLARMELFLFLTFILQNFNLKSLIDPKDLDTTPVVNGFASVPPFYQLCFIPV

SMILES | outcome [1] | outcome [2] | AC50 [3] | AC50 (CYP2C8 (gene 1558)) | outcome (CYP2C9 (gene 1559)) | AC50 (CYP2E1 (gene 1571)) | AC50 [4] | outcome [5] | outcome [6] | outcome [3] | outcome (CYP2C8 (gene 1558)) | outcome (CYP2E1 (gene 1571)) | outcome (CYP4A11 (gene 1579)) | outcome [4] | AC50 (CYP4A11 (gene 1579)) | AC50 [5]
O=P1(N(CCCl)CCCl)NCCCO1 (centres undefined) | inactive | – | – | – | – | – | – | – | – | – | – | – | – | – | – | –
O=P(Oc1ccccc1)(Oc1ccccc1)Oc1ccccc1 | – | inactive | 1.23 µM (active) | 12.4 µM (active) | inactive | 26.2 µM (active) | 75.4 µM (active) | inactive | inactive | – | – | – | – | – | – | –
OCC1CO1 (centres undefined) | – | inactive | – | – | inactive | – | – | inactive | inactive | inactive | inactive | inactive | inactive | inactive | – | –
CC(C)(C)OOC(C)(C)C | – | inactive | – | – | inactive | – | – | inactive | inactive | inactive | inactive | inactive | inactive | inactive | – | –
CCOP(=S)(OCC)SCSCC | – | inactive | 4.47 µM (active) | – | inactive | – | – | inactive | inactive | – | inactive | inactive | inactive | inactive | – | –
CC(Cc1ccc(OCC(=O)O)cc1)NCC(O)c1csc(C(F)(F)F)n1 (centres undefined) | – | inactive | – | – | inactive | – | – | inactive | inactive | inactive | inactive | inactive | inactive | – | – | –
Nc1ccc(Cl)cc1 | – | inactive | – | – | inactive | – | – | inactive | inactive | inactive | inactive | inactive | inactive | inactive | – | –
Cc1cccc(N)c1 | – | inactive | – | – | inactive | – | – | – | inactive | inactive | inactive | inactive | inactive | inactive | – | –
CC(C)(C)c1ccc(O)cc1 | – | inactive | – | – | – | – | – | inactive | inactive | – | – | – | – | inactive | – | –
O=[N+]([O-])c1ccccc1 | – | inactive | – | – | inactive | – | – | – | inactive | inactive | inactive | inactive | inactive | inactive | – | –
ClC1=C(Cl)C2(Cl)C3C(Cl)C(Cl)CC3C1(Cl)C2(Cl)Cl (centres undefined) | – | inactive | 0.994 µM (active) | 2.17 µM (active) | inactive | 27.7 µM (active) | 82.1 µM (active) | – | inactive | – | – | – | – | – | 24.6 µM (active) | 18.4 µM (active)
CCOc1ccc(C(C)(C)COCc2cccc(Oc3ccccc3)c2)cc1 | – | inactive | 0.63 µM (active) | 3.05 µM (active) | inactive | 26 µM (active) | – | – | inactive | – | – | – | – | inactive | 61.5 µM (active) | 15 µM (active)
CCCCCCCc1ccc(O)cc1 | – | inactive | – | – | inactive | – | – | inactive | inactive | inactive | inactive | inactive | inactive | inactive | – | –
CCCCN(CCCC)N=O | – | inactive | – | – | inactive | – | – | inactive | inactive | inactive | inactive | inactive | inactive | inactive | – | –
c1ccc2c(c1)Nc1ccccc1S2 | – | inactive | 36.6 µM (active) | – | inactive | 66.2 µM (active) | – | inactive | inactive | – | inactive | – | inactive | inactive | – | –
Cc1ccc(N)cc1N | – | inactive | 5 µM (active) | – | inactive | 18.6 µM (active) | – | inactive | inactive | – | inactive | – | inactive | inactive | – | –
Cc1ccc(O)cc1C | – | inactive | – | – | – | – | – | inactive | inactive | – | – | – | – | inactive | – | –
O=[N+]([O-])c1ccc(Cl)c(Cl)c1 | – | inactive | – | – | inactive | – | – | inactive | inactive | inactive | inactive | inactive | inactive | inactive | – | –
CCOP(=S)(Oc1ccc([N+](=O)[O-])cc1)c1ccccc1 (centres undefined) | – | inactive | 1.05 µM (active) | 2.42 µM (active) | inactive | 37.3 µM (active) | – | – | inactive | – | – | – | – | inactive | 10.8 µM (active) | 21.4 µM (active)
CCN(CC)c1ccccc1 | – | inactive | – | – | inactive | – | – | inactive | inactive | inactive | inactive | inactive | inactive | inactive | – | –
CCC1(c2ccccc2)C(=O)N=C(O)NC1=O (centres undefined) | – | inactive | 34.7 µM (active) | 50 µM (active) | inactive | – | – | inactive | inactive | – | – | inactive | – | inactive | – | –
Cc1ccc([N+](=O)[O-])cc1C | – | inactive | – | – | inactive | – | – | inactive | inactive | inactive | inactive | inactive | inactive | inactive | – | –
CCOC(=O)c1ccccc1C(=O)OCC | – | inactive | – | – | inactive | – | – | inactive | inactive | inactive | inactive | inactive | inactive | inactive | – | –

— PubChem BioAssay (EPA / NIEHS)
